Assay outcomes (PubChem)
NPC1 prom act: NPC1 promoter activation | 2.4% of 320,000 active | Potency, µM (series often up to 9.22 µM), for inactives: top-dose activation, most hits filed as activators | AID 485313 | Huh7 NPC1 promoter luciferase reporter, 24 h; note: % of control where 0% means no effect; nearly all actives have a fitted effect of over 60% in size
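Luminescence read-out of NPC1 promoter-driven luciferase in stably transfected Huh7 cells; compounds delivered in DMSO and left 24 h at 37C, 5% CO2, qHTS titration format.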
ELG1 genotoxic: induces genotoxicity in HEK293T cells with luciferase-tagged ELG1. HEK293T ELG1-luciferase reporter, luminescence, 16 h. Potency, µM (titrated, usually from 46 µM), inactives show at the top dose activity change, positive = activation, usual class: activators. 1.3% of 330,000 active; note: % of control where 0% means no effect; nearly all actives have a fitted effect of over 60% in size
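Luminescence read-out: rising ELG1-luciferase signal, reflecting elevated ELG1 protein under genetic stress, flags genotoxic compounds. Cells were treated for 16 hr at 37 °C before ONE-Glo detection.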
Rab9 promoter act: activators of Rab9 promoter | 2.8% of 320,000 active | Potency, µM (highest dose often 9.22 µM), for inactives: top-dose activation, negative = inhibition, usual class: activators | AID 485297 | Huh7 Rab9 promoter-luciferase reporter, luminescence, 24 h; note: % of control where 0% means no effect; nearly all actives have a fitted effect of over 60% in size
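Promoter activation is measured as luciferase luminescence in Huh7 cells stably transfected with a Rab9 promoter–luciferase construct, following 24 h compound exposure at 37 °C and 10 min reagent incubation at ambient temperature.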
ELG1 DNA repair: ELG1-dependent DNA repair inhibition; HEK293T ELG1-luciferase reporter, luminescence, 16 h; DNA damage induced by 5-fluorouridine; Potency, µM (top dose mostly 46.1 µM), inactives show top-dose activity change, negative = inhibition, hits mostly inhibitors; 2.3% of 330,000 active; AID 504467; note: % is set by controls: 0 for no effect and ±100 for the full control effect; nearly all actives have a fitted effect of over 55% in size
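Overnight (16 hr) co-exposure of 2,000 cells/well to 5-fluorouridine and compound at 37 °C preceded detection. Luciferase was quantified via ONE-Glo luminescence; loss of signal denotes inhibition.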
SMN2 splice up: SMN2 splice variant enhancement. HEK293 SMN2-luciferase splicing reporter, luminescence, 30-36 h. Potency, µM (highest dose often 46.1 µM), inactives show top-dose activity change, positive = activation, usual class: activators. 2.8% of 210,000 active. AID 1458; note: % of control where 0% means no effect; nearly all actives have a fitted effect of over 55% in size
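qHTS luciferase splicing reporter: luminescence rises when SMN2 exon 7 is included in transfected HEK293 cells. Compound exposure lasted 30-36 h at 37C, with 4.5 mM final sodium butyrate as control, followed by a ONE-Glo read.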
FLuc counter: firefly luciferase modulation, counter-screen for miR-21 project | 6.9% of 360,000 active | purified FLuc, Km substrates, luminescence inhibition | P08659 | AID 588342 | Potency, µM (top dose mostly 57.5 µM), for the others: at the highest dose activity change, negative = inhibition, most hits filed as inhibitors;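 note: plate controls were vehicle for no effect and reference inhibitor for full effect; nearly all actives have a fitted effect of over 55% in size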
Target sequence (P08659 whole entry, looked up): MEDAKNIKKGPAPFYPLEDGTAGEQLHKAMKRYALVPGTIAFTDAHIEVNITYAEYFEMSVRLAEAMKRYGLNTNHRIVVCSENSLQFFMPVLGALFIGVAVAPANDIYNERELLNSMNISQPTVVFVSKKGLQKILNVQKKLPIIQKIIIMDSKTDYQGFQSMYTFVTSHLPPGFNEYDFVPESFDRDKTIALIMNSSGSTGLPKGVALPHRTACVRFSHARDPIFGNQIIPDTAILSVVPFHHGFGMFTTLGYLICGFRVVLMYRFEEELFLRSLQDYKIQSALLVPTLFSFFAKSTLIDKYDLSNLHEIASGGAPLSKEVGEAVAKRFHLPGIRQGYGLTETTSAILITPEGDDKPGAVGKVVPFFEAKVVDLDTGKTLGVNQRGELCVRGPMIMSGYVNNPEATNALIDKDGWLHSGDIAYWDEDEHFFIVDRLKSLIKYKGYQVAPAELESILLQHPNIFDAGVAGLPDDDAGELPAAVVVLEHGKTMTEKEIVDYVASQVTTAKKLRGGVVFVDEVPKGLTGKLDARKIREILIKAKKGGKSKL
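Biochemical qHTS of compounds, final roughly 60 µM downward over six points, against 10 nM purified firefly luciferase using Km concentrations of substrates (10 uM D-luciferin, 10 uM ATP) in Tris acetate pH 7.5 buffer; luminescence output.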
An asterisk follows results filed as active; ? = inconclusive; nt = no result given; [ ] = dose if it differs, or a comment. Hits are enriched below; roughly 9.2% of the tested compounds scored in any of these assays. Calls come from the whole dose curve; as a rule, active = well fitted curve in the direction sought with a large enough effect; inconclusive = small, poorly fitted or top-dose-only effect, or another doubt; inactive = no such curve, though single readings can be large; an effect the other way counts as inactive or inconclusive. Potency is the fitted concentration of half-maximal effect.

SMILES	NPC1 prom act	ELG1 genotoxic	Rab9 promoter act	ELG1 DNA repair	SMN2 splice up	FLuc counter
Cc1ncc(CO)c2c1Oc1nc(-c3ccccc3F)nc(SCC(=O)N(C)c3ccccc3)c1C2	-2%	-8%	0%	2.9µM*	nt	2%
Cc1ccsc1/C=N/Nc1nc2ccccc2s1	3.5µM*	1.5µM*	1.8µM*	?	1µM*	1.7µM*
COc1cc(CN(C(=O)COc2ccccc2)c2ccccn2)cc(OC)c1OC	nt	nt	nt	nt	nt	-10%
COCC(=O)N1CCC(Oc2ccc(C(=O)N3CCCCC3COC)cc2)CC1 (stereo not given)	-2%	-1%[9.26 µM]	-2%	22%	nt	0%
Cc1ccc(C(=O)NCc2ccccn2)cc1S(=O)(=O)N1CCCCC1	13%	-6%	-3%	8%	nt	1%
O=C(/C=C/c1ccc(-c2cccc([N+](=O)[O-])c2)o1)N1CCOCC1	?	?	4µM*	?	nt	?
NC(=O)Cn1c(=O)n(CCCCCC(=O)NCc2ccccc2Cl)c(=O)c2sccc21	nt	nt	nt	nt	6%	0%
O=C(NCCS(=O)(=O)NCCCc1ccccc1)c1ccccc1	-4%	-5%	1%	8%	nt	-7%
Cc1cc(N2CCOCC2)nc2ccc(NC(=O)CCC(=O)N3CCCC(C)C3)cc12 (stereo not given)	4µM*	?	?	?	13µM*	21µM*
COc1ccccc1C(=O)N=c1sc2c(C)ccc(OC)c2n1C	?	?	26%	0%	nt	15µM*
O=C(O)/C=C/c1ccc2ccccc2n1	-1%	-1%	1%	-24%	-11%	2%
COc1ccc2oc(=O)c(C(=O)Nc3ccc(C(=O)O)cc3)cc2c1	nt	nt	nt	nt	-1%	6.7µM*
Cc1cc(C)cc(NC(=O)Nc2cccc(S(N)(=O)=O)c2)c1	2%	0%	1%	-4%	nt	15µM*
CCOc1ccc(C(=O)NC(=S)Nc2cccc(NC(=O)c3ccco3)c2)cc1[N+](=O)[O-]	0%	-3%	-5%	23µM*	4%	-1%
N#C/C(=C\c1ccc(-c2ccc(Br)cc2)o1)C(=O)Nc1ccccc1O	nt	nt	nt	nt	-2%	-2%
CCOC(=O)CC1C(=O)NCCN1C(=O)c1c(Cl)cccc1Cl (stereo not given)	-13%	2%	-10%	12%	nt	1%
O=C(COc1cccc2ccccc12)N1CCN(c2ccccc2)CC1	4%	-4%	10%	8.2µM*	-1%	-10%
CC(C)c1ccc(NC(=O)Cn2c(=O)n(Cc3nc(-c4ccccc4)no3)c(=O)c3cc4c(cc32)OCO4)cc1	nt	nt	nt	nt	nt	-1%
O=C(NCc1ccc2c(c1)OCO2)c1ccc2c(c1)N(Cc1ccccc1F)C(=O)c1ccccc1S2=O (stereo not given)	nt	nt	nt	nt	16%	3%
CCc1ccc(CNC(=O)CCC(=O)n2ncc3cc(C)ccc32)cc1	-4%	-1%	2%	17%	nt	0%
CC(=O)c1ccc(N2CCN(C(=O)c3cc4c(s3)CCCC4)CC2)cc1	5%	14%	17%	9%	11%	24µM*
CCOC(=O)c1c(C)[nH]c(N=Nc2ccc(C)cc2)c1C	1µM*	3.2µM*	1.4µM*	?	13µM*	3.8µM*
O=C(c1ccc(-c2ccccc2Cl)o1)N1CCCC(C(F)(F)F)C1 (stereo not given)	29%	?	?	?	nt	13µM*
CC(C)(C)Nc1nc(-c2ccc3c(c2)CCN3C(=O)C2CC2)cs1	1.8µM*	?	?	?	nt	3µM*
Nc1nn2cc(-c3ccccc3)nc2c2ccccc12	?	5.2µM*	3.2µM*	?	4.5µM*	1.9µM*
SMILES	NPC1 prom act	ELG1 genotoxic	Rab9 promoter act	ELG1 DNA repair	SMN2 splice up	FLuc counter
Cc1ccc(Nc2nc3c(s2)CCC3)c(C)c1	?	21µM*	?	?	13µM*	7.6µM*
COc1ccc(C2N(C(=O)C(F)(F)F)C(C)CN2S(=O)(=O)c2ccc(C)cc2)cc1 (stereo not given)	-2%	-6%	0%	0%	nt	4%
c1ccc(Cn2c(-c3ccccc3)c[n+]3c2SCCC3)cc1	-19%	-10%	-32%	13µM*	nt	1%
CC(Sc1nc2ccccc2o1)C(=O)O (stereo not given)	-3%	?	4%	?	-19%	15µM*
CC(=O)Oc1ccc(Cl)cc1/C=C/c1ccc2ccccc2n1	3.2µM*	23%	?	?	14µM*	5.4µM*
COc1ccc(N2CCN(C(=O)CSc3nc4c(c(=O)n(C)c(=O)n4C)n3C(C)C)CC2)cc1	4%	-5%	-4%	21µM*	-26%	7%
O=C(N1CCOCC1)N1CCN(c2nc(-c3ccccc3)cs2)CC1	30%	-5%	?	1%	0%	21µM*
O=C(NC1CCCCCC1)C(=O)NC1CC1	12%	1%	15%	19%	nt	-8%
Cc1c(C(=O)N2CCOCC2)c(S(=O)(=O)N2CCN(c3ccc(Cl)cc3)CC2)c(C)n1C	2%	0%[9.26 µM]	-7%	12%	nt	1%
CC(=O)Nc1ccc(/C=C/c2nc(-c3ccccc3O)n[nH]2)cc1	?	?	3.5µM*	?	nt	?
O=C(OCC(=O)c1cccs1)c1ccccc1	21%	?	11%	?	-6%	0.95µM*
Cc1ccc(-c2cc3ncc4c(n3n2)-c2cc(F)ccc2OC4)cc1	nt	nt	nt	nt	7%	-8%
COc1cccc(CNC(=O)CCCC(=O)NC(C)CCc2ccccc2)c1 (stereo not given)	-1%	1%	0%	13%	nt	-12%
COc1cccc(CN(C)C(=O)CCN=C2NS(=O)(=O)c3ccccc32)c1	nt	0%	nt	?	nt	nt
C[C@@H](C(=O)Nc1ccc2c(c1)OCO2)n1c(=O)[nH]c2ccccc2c1=O	-5%	3%	5%	12%	nt	4%
CC(=O)c1c(C)[nH]c(C(=O)Nc2ccccn2)c1C	1.3µM*	10µM*	3.2µM*	?	nt	9.5µM*
O=C(c1cccc(S(=O)(=O)N2CCCC2)c1)c1cccc(S(=O)(=O)N2CCCC2)c1	-1%	-36%	-2%	5.8µM*	-71%	3%
COC(=O)N/N=C/c1c[nH]c2ccccc12	-3%	0%	1%	0%	-47%	-16%
O=C(c1cc(-c2cccs2)nn1-c1ccccc1)N1CCN(S(=O)(=O)c2ccccc2)CC1	-11%	-4%	-1%	-9%	nt	4%
CN=C1S/C(=C\c2ccc(O)c(Br)c2)C(=O)N1C	-12%	17%	-5%[1.84 µM]	?	nt	15µM*
COc1ccccc1Nc1nc(NCC(C)C)nc(N)c1[N+](=O)[O-]	-3%	-7%	-10%	8.2µM*	nt	-5%
O=C(Nc1ccc(S(=O)(=O)N2CCCCC2)cc1)c1ccc(Cl)nc1	nt	-8%	nt	?	nt	nt
